From PubChem BioAssay
F508del corr – correctors of CFTR F508del function in bronchial epithelial cells. CFBE cells, YFP halide quenching; stimulated with forskolin plus potentiator P3; % fluorescence drop versus neutral controls. activity (quench increase), % at 7.58 µM. 0.36% of 350,000 active;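 active means mean added fluorescence quench of at least 8% versus neutral control, with both replicates also reaching 8%; inconclusive means only one of the mean or replicate conditions met; inactive means mean below 8% and not both replicates reaching 8%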;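 further: cells transiently co-express mutant CFTR-F508del with the halide-sensitive YFP; corrector assay measuring rescue of mutant channel to the surface after 24 h compound exposure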
Wnt act – activates Wnt/beta-catenin signaling in a reporter cell assay; AID 743398; activator, plate reader; 1.2% of 300,000 active; activation, % at 9.35 µM; in the data active means activation above about 30%, passing the limit was not always enough; inconclusive means no clear call, values can overlap the other calls
Env fusion inh – blocks HIV Env-driven cell-cell fusion; HeLa-JRFL Env/CEM21 cell fusion, luciferase; inhibition, % at 12.3 µM; 1.1% of 360,000 active;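 active means mean replicate inhibition score of at least 50 and every replicate individually at or above 50; inconclusive means only one of the two criteria met; inactive means mean below 50 and not all replicates reaching 50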
GSIS activator – GLuc luminescence reporter in INS-1E cells, primary screen for activators of glucose-dependent secretion of insulin; activation, % at 16.6 µM; INS-1E GLuc reporter insulin secretion, 2-3 h; 0.61% of 370,000 active;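 active means lowest replicate activation of at least 40%, so every replicate reaches that level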
MITF TRPM1 HTS – increases MITF-driven TRPM1 promoter luciferase signal; AID 588334; 0.75% of 300,000 active; activation, % at 12.5 µM; SK-MEL-5 TRPM1-promoter luciferase, 24 h; % of positive control, neutral wells = 0;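 active means mean activation of at least 80% with every replicate also reaching 80%; inconclusive means mean reaches 80% but some replicate falls short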
Large screens that a line does not name were inactive; ! = not active in a repeat; [ ] = remark or other dose. In the library only some 2.7% were active in any assay of this set; here they are far more common.

CC(C)(C)n1nnnc1C(c1cccs1)N(Cc1cccnc1)Cc1ccco1 (stereo unspecified)	Env fusion inh 53 (no result: F508del corr, Wnt act, GSIS activator)
CCc1ccc(C(C(=O)NC2CCCC2)N(C(=O)/C=C/C(=O)Nc2cc(C)on2)c2ccccc2C)cc1 (stereo unspecified)	Env fusion inh 77 (no result: F508del corr)
CC(/C=C/c1ccccc1)=N\Nc1nc(C)cc(C)n1	none (no result: F508del corr)
O=c1[nH]c2ccccc2nc1Cc1ccccc1	none (no result: F508del corr, Env fusion inh, GSIS activator)
C[C@H](NC(=O)C[C@H]1C[C@@H]2c3cc(NC(=O)NC4CCCCC4)ccc3O[C@@H]2[C@H](CO)O1)c1ccccc1	none (no result: Wnt act, MITF TRPM1 HTS)
CCOC(=O)N1CCN(S(=O)(=O)N2CCCC(C(=O)NCc3cc(OC)ccc3OC)C2)CC1 (stereo unspecified)	GSIS activator 99.4 (no result: MITF TRPM1 HTS)
CC(OC(=O)c1ccc(S(C)(=O)=O)c([N+](=O)[O-])c1)C(=O)NC1C2CC3CC(C2)CC1C3 (stereo unspecified)	GSIS activator 142.9 (no result: MITF TRPM1 HTS)
COc1ccc(-c2ccc3c(c2)O[C@H](CN(C)C)[C@H](C)CN([C@H](C)CO)S3(=O)=O)cc1	none (no result: Wnt act, MITF TRPM1 HTS)
COc1cccc(-c2cc(C(=O)NC3CCCCC3)no2)c1	MITF TRPM1 HTS 115
Nc1c2ccccc2nc2ccccc12	F508del corr 20, Wnt act 69!
C[C@@H]1CN([C@@H](C)CO)C(=O)Cc2cc(NS(=O)(=O)c3ccc(Cl)cc3)ccc2O[C@H]1CN(C)Cc1ccc(Cl)c(Cl)c1	Env fusion inh 83[16.7 µM] (no result: Wnt act, MITF TRPM1 HTS)
COc1cccc(/C=N/Nc2ncnc(Cl)c2N)c1O	F508del corr 23, Env fusion inh 55 (no result: GSIS activator)
COc1ccc(/C=C/c2nc(-c3ccccc3O)n[nH]2)cc1OC	MITF TRPM1 HTS 142.8 (no result: F508del corr)
C[C@@H]1CCCCO[C@H](CN(C)C(=O)CCC(F)(F)F)[C@@H](C)CN([C@H](C)CO)C(=O)c2cc(NS(=O)(=O)c3ccccc3)ccc2O1	none (no result: Wnt act, MITF TRPM1 HTS)
COc1ccc(-c2cc(C)no2)cc1S(=O)(=O)N1CCN(c2cccc(C)c2)C(C)C1 (stereo unspecified)	none
Cc1noc(C)c1NC(=O)Nc1ccc2c(c1)C(=O)N([C@@H](C)CO)C[C@H](C)[C@H](CN(C)S(=O)(=O)c1ccc(F)cc1)OCCCC[C@H](C)O2	Env fusion inh 55[16.7 µM] (no result: Wnt act, MITF TRPM1 HTS)
O=C(O)c1cc(N/N=C/c2ccncc2)ccc1Cl	none
CO[C@@H]1CN(C)C(=O)c2ccc(NC(=O)c3ccccc3)cc2OC[C@H](C)N(C(C)=O)C[C@@H]1C	none (no result: Wnt act, MITF TRPM1 HTS)
C[C@H]1CN([C@@H](C)CO)C(=O)c2cc(C3=CCCCC3)cnc2O[C@H]1CN(C)C(=O)c1ccncc1	none (no result: Wnt act, MITF TRPM1 HTS)
Cc1ccc2c(c1)cc(CN(Cc1ccco1)C(=O)N1CCOCC1)c1nnnn12	none
Cc1noc(C)c1S(=O)(=O)N(C)C[C@@H]1Oc2c(NC(=O)C3CC3)cccc2C(=O)N([C@@H](C)CO)C[C@@H]1C	none (no result: Wnt act, MITF TRPM1 HTS)
CCSc1ccc(-c2nn(-c3ccccc3)cc2/C=C(/C#N)C(=O)NC)cc1	GSIS activator 64.7 (no result: F508del corr)
C[C@H](CO)N1C[C@H](C)[C@H](CN(C)Cc2ccccc2)OCCCC[C@H](C)Oc2ccc(NC(=O)Nc3ccc(F)cc3)cc2C1=O	Env fusion inh 56[16.7 µM] (no result: Wnt act, MITF TRPM1 HTS)
O=C(/C=C\Nc1ccc(Br)cc1)c1cccnc1	Wnt act 38 (no result: F508del corr, Env fusion inh)
Clc1ccc(-c2cc(-c3ccccc3)on2)cc1	Wnt act 53.6, MITF TRPM1 HTS inconclusive
CN(C)c1ccc2nc3ccc(=[N+](C)C)cc-3sc2c1	Env fusion inh 85.5
Cc1ccc2nc(-c3ccc(NC(=O)C(C)N4C(=O)c5ccccc5C4=O)cc3)sc2c1 (stereo unspecified)	none (no result: F508del corr, Wnt act)
Cc1cc(C)c2c(N)c(C(=O)Nc3ccc([N+](=O)[O-])cc3)sc2n1	MITF TRPM1 HTS 101
O=S(=O)(c1ccc(NC(=S)NN=Cc2ccccc2O)cc1)N1CCCCC1	Wnt act 67 (no result: MITF TRPM1 HTS)
CCCNC(=O)N1C[C@@H]2[C@H](c3ccccc31)[C@H](CO)N2Cc1cc(F)ccc1F	none (no result: Wnt act, Env fusion inh, MITF TRPM1 HTS)
CCOC(=O)c1ccc(NC(=O)c2cc3ccccc3o2)cc1	MITF TRPM1 HTS 111 (no result: F508del corr, Wnt act, Env fusion inh, GSIS activator)
COc1ccc2c(c1)CCc1c(C(=O)NCc3ccco3)noc1-2	MITF TRPM1 HTS 100 (no result: Env fusion inh)
C[C@H]1CN([C@@H](C)CO)S(=O)(=O)c2ccc(C3=CCCCC3)cc2O[C@H]1CN(C)C(=O)CN(C)C	none (no result: Wnt act, MITF TRPM1 HTS)
O=C(NC1CCCC1)c1cc(-c2ccccc2O)on1	MITF TRPM1 HTS 106.0
Cc1ccc(CS(=O)Cc2ccc(C(=O)NCCc3ccccc3)o2)cc1 (stereo unspecified)	none
CN(C)C(=O)C[C@@H]1C=C[C@H](NC(=O)C2CCC2)[C@H](CO)O1	none (no result: Wnt act, MITF TRPM1 HTS)
